Among all 13,000 compounds or so, about 3,200 (25%) showed an effect of 50% or more. This is one part of the list.
The molecules below were run on P. falciparum stage V gametocytes. Conditions: 48 h, 5 µM; inhibitor.
Parameters: BacTiter-Glo ATP luminescence viability of purified stage V gametocytes in 384-well plates, per cent inhibition versus DMSO
`CC(C)(C)NC(=O)COC(=O)c1c2c(nc3ccccc13)C(=Cc1ccc3c(c1)OCO3)CCC2` [TCMDC-125143] was tested, and the “% Inhibition” value was 31.31%.
`N#Cc1cccc(NC(=O)c2ccc(S(=O)(=O)NCC3CCCN3CC3CCCCC3)cc2)c1` (stereo not drawn) [TCMDC-133796] was tested, and the “% Inhibition” value was -13.1%.
With `COc1cccc(-c2ccc(C(=O)NC3CCN(Cc4ccc(N(C)C)cc4)CC3)s2)c1` [TCMDC-134330] the “% Inhibition” value was 105%.
For `COc1ccc(CCN(C)CCOc2ccc(NC(=O)c3cc(SC)cc4c(=O)c5ccccc5[nH]c34)cc2)cc1OC` [TCMDC-131957], the “% Inhibition” value was 24.55%.
For `S=C(NCCCCCN1CCC(c2c[nH]c3ccccc23)CC1)Nc1cc(Cl)cc(Cl)c1` [TCMDC-139171], the “% Inhibition” value was -46.2%.
`CS(=O)(=O)Nc1ccc2c(C3CCN(CCC4CCN(C(=O)/C=C/c5ccc(Cl)c(Cl)c5)CC4)CC3)c[nH]c2c1` [TCMDC-139956] was tested, and the “% Inhibition” value was 32.42%.
For `COc1ccc(NC2=C(c3ccccc3)C(=O)c3ccccc32)cn1` [TCMDC-125501], the “% Inhibition” value was 36.53%.
For `O=S(=O)(c1c(Cl)cc(Cl)cc1Cl)N1CCCCC(c2ccc(Cl)cc2)=N1` [TCMDC-134526], the “% Inhibition” value was -3.325%.
For `Clc1nc2ccccn2c1C=Cc1ccc2ccccc2n1` [TCMDC-125327], the “% Inhibition” value was -7.636%.
With `O=C(c1ccc(-c2cnc3[nH]cc(-c4ccc(C(=O)N5CCOCC5)cc4)c3c2)cc1)N1CCOCC1` [TCMDC-132781] the “% Inhibition” value was -2.017%.
With `O=C(N[C@@H](Cc1ccccc1)C(=O)NC1CCCCCC1)c1ccc(O)c(-c2cccc(C(F)(F)F)c2)c1` [TCMDC-140813] the “% Inhibition” value was 18.86%.
In the case of `O=C(O)C[C@H](NC(=O)[C@@H]1CCCN1C(=O)c1cccc(-c2ccc(Cl)c(Cl)c2)c1)C(=O)O` [TCMDC-140511], the “% Inhibition” value was 4.214%.
With `O=C(NC1CCC(N2CCC(O)(c3ccc(F)cc3)CC2)CC1)c1cc2ccccc2[nH]1` (centres unmarked) [TCMDC-132887] the “% Inhibition” value was 9.268%.
`Cc1cc(NC(=O)Nc2ccc3ncccc3c2)c2ccccc2n1` [TCMDC-139829] was tested, and the “% Inhibition” value was -30.57%.
For `COc1ccccc1Cn1ccnc1SCC(=O)Nc1cccc(C(F)(F)F)c1` [TCMDC-124737], the “% Inhibition” value was -18.32%.
For `Cc1cc(NC2CCCC2)nc(Nc2ccccc2)n1` [TCMDC-133459], the “% Inhibition” value was -35.61%.
With `COc1ccc(CNC2CCN(C)CC2)cc1-c1ccc(S(=O)(=O)NCc2ccccc2)s1` [TCMDC-132253] the “% Inhibition” value was 85.45%.
With `Fc1cccc(COc2ccc(Nc3ncnc4ccc(C#C[C@H]5CCCN5)cc34)cc2Cl)c1` [TCMDC-135437] the “% Inhibition” value was -6.979%.
For `O=C(CCC1CCCCC1)NCCNc1cccc2ccccc12` [TCMDC-124017], the “% Inhibition” value was 107.9%.
In the case of `CC(Cl)=CCc1c(C)[nH]c2c(ccc3ccccc32)c1=O` [TCMDC-124085], the “% Inhibition” value was 30.93%.
`CCCc1ccc(S(=O)(=O)Nc2ccc3c(c2)CCC3)cc1` [TCMDC-125822] was tested, and the “% Inhibition” value was 10.44%.
`Oc1cccc(CCNCCCCCCNCCc2ccc(Cl)cc2)c1` [TCMDC-131285] was tested, and the “% Inhibition” value was 116.7%.
In the case of `COc1ccc(CNCc2cccc(-c3cccc(-c4nc5ccccc5[nH]4)c3)c2)cc1` [TCMDC-132716], the “% Inhibition” value was -25.62%.
In the case of `COc1ccc2nccc([C@@H](O)CN3CCC(NC(=O)c4ccc(Cl)c(Cl)c4)CC3)c2c1` [TCMDC-141036], the “% Inhibition” value was -20.77%.
`N#C/N=C(\NCCCCCCCCN/C(=N\C#N)NCCSCc1csc(N=C(N)N)n1)NCCCSc1csc(N=C(N)N)n1` [TCMDC-139456] was tested, and the “% Inhibition” value was -7.363%.
For `CCCNC(=O)c1ccc(N2CCC(c3ccccc3C)CC2)nc1` [TCMDC-134583], the “% Inhibition” value was 17.76%.
In the case of `CC(C)(C)c1ccc(OCCCON2C(N)=NC(N)=NC2(C)C)c(C(C)(C)C)c1` [TCMDC-131308], the “% Inhibition” value was 56.27%.
`CC1(C)N=C(N)N=C(N)N1OCCCc1cc(Cl)c(Cl)cc1Cl` [TCMDC-131696] was tested, and the “% Inhibition” value was 1.916%.
With `CN(C)CCCOc1ccc(CN2CC[C@H](NC(=O)c3ccc(Cl)c(Cl)c3)C2)cc1Cl` [TCMDC-140272] the “% Inhibition” value was 19.07%.
With `Cc1ccc(C(CC(=O)Nc2nccs2)c2ccc(OC(C)C)cc2)cc1` (centres unmarked) [TCMDC-124467] the “% Inhibition” value was 72.01%.
For `CCC1CCCCN1S(=O)(=O)c1ccc(OC)c(N2CCN(C(=O)C(Cl)(Cl)Cl)CC2)c1` (stereo not drawn) [TCMDC-139255], the “% Inhibition” value was 3.13%.
`OC(CNc1ccnc(Nc2cccc(Cl)c2)n1)c1cccc(C(F)(F)F)c1` (stereo not drawn) [TCMDC-136586] was tested, and the “% Inhibition” value was -39.19%.
`COc1ccc2cc(CNCCCCCCNCc3ccc4cc(OC)ccc4c3)ccc2c1` [TCMDC-137797] was tested, and the “% Inhibition” value was 110.4%.
`O=C(NC1CCN(c2ccnc3ccccc23)C1)c1cccc(C(F)(F)F)c1` (stereo not drawn) [TCMDC-133580] was tested, and the “% Inhibition” value was -5.668%.
`CC1(C)N=C(N)NC(Nc2ccc(Cl)cc2)=N1` [TCMDC-124268] was tested, and the “% Inhibition” value was 26.51%.
In the case of `CCCNCc1ccc(-c2ccc(CN(Cc3cnc(C)cn3)C(=O)/C=C/c3ccccc3C)cc2)nc1` [TCMDC-141545], the “% Inhibition” value was 35.86%.
With `CC(C)(CN)c1nc(-c2ccc(Cl)c(O)c2)c(-c2ccncc2)[nH]1` [TCMDC-140369] the “% Inhibition” value was -60.83%.
In the case of `Clc1ccc(Nc2nc(-c3ccccn3)cs2)nc1` [TCMDC-123885], the “% Inhibition” value was 114%.
In the case of `CC(C)N(Cc1ccc(-c2ccc(C(F)(F)F)cc2)cc1)C(=O)Cn1c(SCc2cccc(F)c2F)cc(=O)c2cc(CN3CCCCC3)ccc21` [TCMDC-141593], the “% Inhibition” value was 103.1%.
`COc1ccc(C2CC(=O)C3=C(C2)NC(C)=C(C(=O)OC(C)C)C3c2c(F)cccc2Cl)cc1OC` (stereo not drawn) [TCMDC-124040] was tested, and the “% Inhibition” value was 34.34%.
`COc1ccccc1CNC(=O)c1ccc(N2CCN(c3ccncc3)CC2)cn1` [TCMDC-135158] was tested, and the “% Inhibition” value was 60.69%.
For `CC(CN1CCN(C)CC1)C(=O)Nc1cccc(-c2cccc(-c3nc4ccc(F)cc4[nH]3)c2)c1` (centres unmarked) [TCMDC-137145], the “% Inhibition” value was 48.07%.
`O=C(N[C@@H](Cc1ccccc1)C(=O)NC1CCCc2ccccc21)c1ccc(O)c(-c2ccc(Cl)c(Cl)c2)c1` (some centres unmarked) [TCMDC-140868] was tested, and the “% Inhibition” value was 35.62%.
In the case of `O=S(=O)(NCCN1CCCC1)c1cccc(-c2ccccc2CNC2Cc3ccccc3C2)c1` [TCMDC-132212], the “% Inhibition” value was 102.4%.
For `Nc1c(C(=O)NCCCCN2CCN(c3nsc4ccccc34)CC2)sc2ccccc12` [TCMDC-137254], the “% Inhibition” value was -32.13%.
With `CC[C@H]1CN2CC[C@@H]1C[C@H]2[C@H](O)c1cc(N2CCC(C)CC2)nc2ccc(OC)cc12` [TCMDC-141419] the “% Inhibition” value was 96.92%.
`COc1cc(OC)c2c(c1Cl)O[C@]1(C2=O)C(=O)C(Cc2ccccc2)(Cc2ccccc2)C(=O)C[C@H]1C` [TCMDC-131804] was tested, and the “% Inhibition” value was 9.09%.

From publication PMC4552634, “A New Set of Chemical Starting Points with Plasmodium falciparum Transmission-Blocking Potential for Antimalarial Drug Discovery” (PLoS ONE, 2015)
